SMILES strings stand for the structures. Records with an inconclusive call do not appear. Where a call stands in place of a potency, no number is given. The source made the active and inactive calls. Calls follow the shape of the dose curve; as a rule, active = well fitted curve in the direction sought with a large enough effect; inconclusive = small, poorly fitted or top-dose-only effect, or another doubt; inactive = no such curve, though single readings can be large; an effect the other way counts as inactive or inconclusive.

Assay [1] has as its system Nanoluciferase (engineered Oplophorus gracilirostris luciferase). In words: Primary Nanoluciferase (NLuc) qHTS assay for identification of artifact compounds. (AID 1845222).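 Also: NLuc secreted into diluted conditioned medium of S16 cells.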 Conditions: NLuc-conditioned medium, Nano-Glo luminescence, 5 min; series mostly up to 54.1 µM. The method in brief:
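S16 cell supernatant NLuc, 1:55; cpds qHTS; 15 min RT dark; Nano-Glo substrate 1:100, 5 min; luminescence; Hill fit of % inhibition.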

Assay [2] in a line: Primary redox qHTS assay for identification of artifact compounds. (AID 1845223). The conditions noted are these: Amplex Red/HRP redox cycling with DTT, fluorescence; series mostly up to 53.8 µM. The method, boiled down:
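Redox-cycling detection via DTT (250 uM final) oxidation coupled to Amplex Red (25 uM)/HRP (250 mU/mL) in HBSS. 15 min preincubation plus 30 min after DTT, room temperature. Ex/Em 525/598 nm; 4-parameter Hill fit against DMSO and 10 uM DA3003.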
A general note: Quantitative high-throughput screening tests each substance at several concentrations.

As to `CC(/C=C/C1(O)C(C)CC(O)CC1(C)C)OC1OC(CO)C(O)C(O)C1O` (stereo not drawn), the Potency result in assay [1] and in assay [2] was “inactive” throughout.

As to `CNC(=O)Nc1ccc(OC)c(NC(=O)NC(=O)c2cc(F)c(F)cc2Cl)c1`, the Potency result in assay [1] and in assay [2] was “inactive” each time.

In the case of `C=C1CC2C3(C)C(O)CC(=O)C(C)(C)C3C(OC(C)=O)C(OC(C)=O)C2(C)C2C(=O)OC(C)(C(=O)OC)C(=O)C12C` (stereo not drawn), the Potency result in assay [1] and in assay [2] was “inactive” in each case.

As to `COc1ccc2c(c1)OC[C@]1(O)c3cc4c(cc3O[C@H]21)OCO4`, the Potency result in assay [1] and in assay [2] was “inactive” in each case.

As for `C=C1CCC2C(C)(C(=O)O)CC(O)CC2(C)C1CC/C(C)=C/C(=O)O` (stereo not drawn), the Potency entry in assay [1] and in assay [2] was “inactive” throughout.

For `CC(=O)N[C@H]1CCN(c2ccc(C3=NOC(CN[S+](=O)([O-])C(C)C)C3)cc2F)C1` (stereo partly drawn), the Potency entry in assay [1] and in assay [2] was “inactive” in each case.

For the compound `CC[C@@H](c1ccc(F)c(F)c1)n1c(C(=O)OC)c(-c2ccno2)[nH]c1=S`, the Potency result in assay [1] and in assay [2] was “inactive” throughout.

Turning to `OC[C@H]1O[C@@H](Oc2cc(O)cc(/C=C/c3ccc(O)cc3)c2)[C@H](O)[C@@H](O)[C@@H]1O`, the Potency entry in assay [1] and in assay [2] was “inactive” throughout.

Take `COc1cc2c(cc1O)C1(Cc3ccc4c(c3C1=O)OCO4)N(C)CC2` (stereo not drawn): the Potency entry in assay [1] and in assay [2] was “inactive” each time.

As for `CCC1CC2C(C)=CC3CCCCC3C2(C)C2(OC(=O)C(C)(O)OC2=O)O1` (stereo not drawn), the Potency entry in assay [1] and in assay [2] was “inactive” throughout.

Take `C/C(=C\CO)CC/C=C(\C)C(=O)O[C@H]1[C@H](OC2OC=C(C(=O)O)C3CCC(C)(O)C23)O[C@H](CO)[C@@H](O)[C@@H]1O` (stereo partly drawn): the Potency entry in assay [1] and in assay [2] was “inactive” in each case.

Take `NCc1ccc(OCCCc2sc(-c3ccc4c(c3)/C(=N/Nc3nc5ccccc5s3)CCC4)nc2C(=O)O)cc1`: in assay [2], the Potency result was “inactive”.

For the origin of these results see PubChem BioAssay (NCATS).
